Data from PubChem BioAssay (NCATS).
Inconclusive results are not listed. Calls of active or inactive are those of the source. Calls come from the whole dose curve; as a rule, active = well fitted cell-killing curve with a large enough effect; inconclusive = small, poorly fitted or top-dose-only effect; inactive = flat fitted curve, though single readings scatter.

target: Nicotinamide N-methyltransferase (Homo sapiens) (UniProt P40261); assay: Confirmatory Screen for Target Class Profiling of Small Molecule Inhibitors of Methyltransferases (AID 1745852); settings: MTase-Glo luminescence, SAH detection, recombinant enzyme; measured here: NNMT max response; stronger effect = lower value
Sequence (P40261 whole entry, looked up): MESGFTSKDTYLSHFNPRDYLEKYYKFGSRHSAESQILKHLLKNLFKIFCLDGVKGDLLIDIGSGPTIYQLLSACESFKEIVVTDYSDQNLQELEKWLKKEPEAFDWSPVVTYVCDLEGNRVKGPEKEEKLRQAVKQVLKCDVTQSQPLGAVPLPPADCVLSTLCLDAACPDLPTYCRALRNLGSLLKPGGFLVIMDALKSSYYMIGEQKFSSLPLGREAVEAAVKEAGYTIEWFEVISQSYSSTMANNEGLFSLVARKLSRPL

Row | SMILES | activity [%]
1 | CCOC(=O)N1CCN(/[N+]([O-])=N/Oc2ccc([N+](=O)[O-])cc2[N+](=O)[O-])CC1 | -19
2 | CC(C)(C=O)Cc1cc(C(C)(C)C)c(O)c(C(C)(C)C)c1 | -8.99
3 | COc1ccc(/C=C2\COc3ccc(C)cc3C2=O)cc1O | -20.1
4 | CC(C)(C)c1ccc(S(=O)(=O)/C=C/C#N)cc1 | -4.25
5 | N.N.N.N.N.N.N.N.N.N.N.N.N.N.O.O.[Ru+4].[Ru+5].[Ru+5] | -45.3
6 | COC1=C(OC)C(=O)c2ccccc2C1=O | -23.6
7 | COc1cc(/C=C/C(=O)CC(=O)/C=C/c2ccc(O)c(OC)c2)ccc1O | -4.44
8 | CN1CCc2cccc3c2C1Cc1ccc(O)c(O)c1-3 (stereo not given) | 0.623
9 | O=C1NCc2c1c1c3ccccc3[nH]c1c1[nH]c3ccccc3c21 | -25.9
10 | O=C(O)CC[C@@H](C(=O)O)N1C(=O)c2ccccc2C1=O | -12.9
11 | COc1ccc(NC(=O)/C=C/c2ccc(Cl)cc2)cc1 | -60.9
12 | O=C(O)CNC(=O)C(CS)Cc1ccccc1 (stereo not given) | 2.86
13 | COc1cc(OC)c(/C=C2/C(=O)Nc3ccccc32)c(OC)c1 | -28.2
14 | O=Nc1ccc2oc(=O)ccc2c1 | -0.856
15 | COc1ccccc1CNCCCCCCNCCCCCCCCNCCCCCCNCc1ccccc1OC | -17.7
16 | O=C(c1cc(O)c(O)c([N+](=O)[O-])c1)c1ccccc1F | -15.6
17 | Oc1cc(O)cc(/C=C/c2ccc(O)c(O)c2)c1 | -18.4

target: Phenylethanolamine N-methyltransferase (Homo sapiens) (UniProt P11086); assay: as above; settings: MTase-Glo luminescence, SAH detection, recombinant enzyme; measured here: PNMT max response; stronger effect = lower value
Sequence (P11086 whole entry, looked up): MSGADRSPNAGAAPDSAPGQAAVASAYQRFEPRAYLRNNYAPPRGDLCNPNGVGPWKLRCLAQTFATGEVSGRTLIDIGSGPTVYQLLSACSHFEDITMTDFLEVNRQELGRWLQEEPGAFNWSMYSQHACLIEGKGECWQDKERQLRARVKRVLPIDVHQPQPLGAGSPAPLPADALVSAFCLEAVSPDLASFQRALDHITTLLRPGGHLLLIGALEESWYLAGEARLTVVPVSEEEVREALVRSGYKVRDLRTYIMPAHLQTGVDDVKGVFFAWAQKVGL

Row | SMILES | activity [%]
18 | CCOC(=O)N1CCN(/[N+]([O-])=N/Oc2ccc([N+](=O)[O-])cc2[N+](=O)[O-])CC1 | -3.94
19 | CC(C)(C=O)Cc1cc(C(C)(C)C)c(O)c(C(C)(C)C)c1 | -4.11
20 | COc1ccc(/C=C2\COc3ccc(C)cc3C2=O)cc1O | 4.48
21 | CC(C)(C)c1ccc(S(=O)(=O)/C=C/C#N)cc1 | 5.53
22 | N.N.N.N.N.N.N.N.N.N.N.N.N.N.O.O.[Ru+4].[Ru+5].[Ru+5] | -7.59
23 | COC1=C(OC)C(=O)c2ccccc2C1=O | -70.6
24 | COc1cc(/C=C/C(=O)CC(=O)/C=C/c2ccc(O)c(OC)c2)ccc1O | 9.5
25 | CN1CCc2cccc3c2C1Cc1ccc(O)c(O)c1-3 (stereo not given) | 3.44
26 | O=C1NCc2c1c1c3ccccc3[nH]c1c1[nH]c3ccccc3c21 | -28.7
27 | O=C(O)CC[C@@H](C(=O)O)N1C(=O)c2ccccc2C1=O | -4.01
28 | COc1ccc(NC(=O)/C=C/c2ccc(Cl)cc2)cc1 | -10.5
29 | O=C(O)CNC(=O)C(CS)Cc1ccccc1 (stereo not given) | 8.57
30 | COc1cc(OC)c(/C=C2/C(=O)Nc3ccccc32)c(OC)c1 | -34.5
31 | O=Nc1ccc2oc(=O)ccc2c1 | 5.38
32 | COc1ccccc1CNCCCCCCNCCCCCCCCNCCCCCCNCc1ccccc1OC | 2.9
33 | O=C(c1cc(O)c(O)c([N+](=O)[O-])c1)c1ccccc1F | -23.2
34 | Oc1cc(O)cc(/C=C/c2ccc(O)c(O)c2)c1 | -8.17

system: not listed separately; assay: NCATS anti-infectives library activity on HEK293 viability as a counter-qHTS vs the C. elegans viability qHTS (AID 1745854); settings: HEK293 viability counter-screen; series mostly up to 41.8 µM;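 note: HEK293 cells exposed to compounds for 24 hr before the viability read; % is set by controls: 0 for no effect and ±100 for the full control effect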
Outline: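 Cytotoxicity in human HEK293 cells is measured by ATP-dependent CellTiter-Glo luminescence following a 24 hr incubation with titrated library compounds at 37C. Top final concentration is 41.7 uM.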

Row | SMILES | outcome
35 | CNc1ncnc2c1ncn2[C@@H]1O[C@H](CO)[C@@H](O)[C@H]1O | inactive
36 | COc1cc(/C=C/C(=O)CC(=O)/C=C/c2ccc(O)c(OC)c2)ccc1O | inactive
37 | CC[C@@H](C)[C@H]1O[C@]2(CC[C@@H]1C)C[C@@H]1C[C@@H](C/C=C(\C)[C@@H](O[C@H]3C[C@H](OC)[C@@H](O[C@H]4C[C@H](OC)[C@@H](O)[C@H](C)O4)[C@H](C)O3)[C@@H](C)/C=C/C=C3\CO[C@@H]4[C@H](O)C(C)=C[C@@H](C(=O)O1)[C@]34O)O2 | inactive
38 | N=c1ccn2c(n1)O[C@H]1[C@H](O)[C@@H](CO)O[C@H]12 | inactive
39 | CC(C(=O)O)c1ccc(C(=O)c2cccs2)cc1 (stereo not given) | inactive
40 | CCCCCCOc1ccccc1C(N)=O | inactive
